# High-throughput results (PubChem BioAssay)
# DT40 TDP1 CPT – growth inhibition of DT40 Tdp1-/-;hTDP1 cells with camptothecin (screen for TDP1 inhibitors); chicken DT40 Tdp1-/-;hTDP1 cells + 20 nM CPT, ATP luminescence, 48 h; Potency, µM (series often up to 46.2 µM), for inactives: at the top dose activity change, negative = growth inhibition, hits mostly inhibitors; 12% of 420,000 active; AID 686979; further: potency means the concentration at half of the fitted maximal effect; nearly all actives have a fitted effect of over 55% in size
#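 Cell growth measured by CellTiter-Glo luminescence after a minimum 48 h, 37 C compound exposure with 20 nM CPT in Tdp1-knockout DT40 cells stably expressing hTDP1, seeded 400/well; qHTS titration format.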
# LDHA block – LDHA (human) enzyme inhibition; activity change, % (values are at about 110 or 230 µM); purified LDHA, NADH/diaphorase-resazurin fluorescence; hits give low values; AID 1347041; P00338; 0.15% of 480,000 active; in the data active means activity change below about -30%; inconclusive means mostly about -25% to -30%;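 further: plate controls were DMSO wells for no effect and wells without enzyme for full effect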
#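 Human LDH5 (2 nM) was incubated with 0.06 mM NADH and 0.2 mM pyruvate for 5 min at room temperature in Tris pH 7.4. Remaining NADH was coupled through diaphorase/resazurin, and resorufin fluorescence was read at 0 and 20 min.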
# VP16 counter – inhibits Gal4-VP16 luciferase reporter, ROR gamma counter-screen. Drosophila S2 Gal4-VP16 UAS-luciferase, luminescence, 20 h. Potency, µM (doses to about 53.6 µM), for inactives: at the highest dose activity, negative = inhibition, hits mostly inhibitors. AID 2546. 3.5% of 310,000 active;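 further: Gal4-VP16 expression switched on by copper sulfate through the metallothionein promoter; potency means the concentration at half of the fitted maximal effect; nearly all actives have a fitted effect of over 50% in size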
# RORg inh – inhibitors of mouse ROR gamma transcriptional activity; P51450; Drosophila S2 Gal4-RORgamma UAS-luciferase reporter, 20 h; Potency, µM (series often up to 53.6 µM), without a hit: top-dose activity change, negative = inhibition, actives largely listed as inhibitors; 5.4% of 310,000 active; AID 2551; further: potency means the concentration at half of the fitted maximal effect; nearly all actives have a fitted effect of over 60% in size
# Target sequence (P51450 whole entry, looked up, the tested form may be a part): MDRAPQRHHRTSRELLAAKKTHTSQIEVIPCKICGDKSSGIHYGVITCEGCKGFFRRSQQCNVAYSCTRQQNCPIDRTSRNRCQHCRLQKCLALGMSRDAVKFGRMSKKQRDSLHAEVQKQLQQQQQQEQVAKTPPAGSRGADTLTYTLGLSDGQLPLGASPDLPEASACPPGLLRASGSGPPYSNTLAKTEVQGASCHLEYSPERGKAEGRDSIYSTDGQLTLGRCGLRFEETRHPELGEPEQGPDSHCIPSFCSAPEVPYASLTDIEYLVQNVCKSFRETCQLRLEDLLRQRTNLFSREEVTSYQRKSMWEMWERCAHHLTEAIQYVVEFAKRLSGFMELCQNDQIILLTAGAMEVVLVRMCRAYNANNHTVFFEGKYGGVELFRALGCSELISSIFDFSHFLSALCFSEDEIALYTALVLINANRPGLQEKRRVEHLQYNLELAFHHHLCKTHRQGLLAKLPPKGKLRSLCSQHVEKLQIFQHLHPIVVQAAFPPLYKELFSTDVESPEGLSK
#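 Stable Schneider cell line, Gal4 DNA-binding domain fused to ROR gamma, UAS-luciferase. Cmpd 1 hr RT → CuSO4 700 uM final → 20 hr RT → luciferase reagent 10 min → luminescence.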
# TDP1 cell noCPT – qHTS for Inhibitors of human tyrosyl-DNA phosphodiesterase 1 (TDP1): qHTS in cells in absence of CPT. DT40 Tdp1-/- hTDP1 cells, no CPT, ATP luminescence, 48 h. Potency, µM (highest dose often 46.2 µM), for the others: at the highest dose activity change, negative = growth inhibition, usual class: inhibitors. 15% of 420,000 active. AID 686978, 2013; further: potency means the concentration at half of the fitted maximal effect; nearly all actives have a fitted effect of over 55% in size
#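 No-CPT arm: Tdp1-/-;hTDP1 DT40 cells (400/well) plus compounds, incubated ≥48 hr at 37 °C. Readout CellTiter-Glo luminescence.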
# IL1B secr inh – blocks inflammasome-driven IL-1 beta release; THP-1 LPS/ATP IL-1B secretion, AlphaLISA, 16 h; hits give low values; activity change, % at 57.5 µM; 4.7% of 360,000 active; in the data active means activity change below about -50%; inconclusive means mostly about -30% to -49%
#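 THP-1 cells pretreated 1 hr with compounds (up to 57.5 uM final), then stimulated with LPS (250 ng/mL final) plus ATP (1.25 mM final); secreted IL-1B measured by AlphaLISA after 16 hr, decreased signal indicating inhibition.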
# * hit, by the source's call; ? = inconclusive; · = no result given; [ ] = dose if it differs, or a comment. A selection: hits, their analogues and other compounds. The true share with any hit is near 18%. Unless noted, the call rests on the fitted dose curve; in most records, active means well fitted curve in the direction sought with a large enough effect; inconclusive means small, poorly fitted or top-dose-only effect, or another doubt; inactive means no such curve, though single readings can be large; an effect the other way counts as inactive or inconclusive. Unless noted, on the % scale 0 is the no-effect control and ±100 the full control effect.
SMILES,DT40 TDP1 CPT,LDHA block,VP16 counter,RORg inh,TDP1 cell noCPT,IL1B secr inh
Cc1ccc(NC(=O)C2CCN(S(=O)(=O)c3ccc4[nH]c5c(c4c3)CCCCC5)CC2)cc1,13µM*,2.9,·,·,14.6µM*,·
COc1cc(/C=N\Nc2nc3ccccc3[nH]2)cc(OC)c1OC,20.6µM*,-7.6,-10.0%,12.2%,11.6µM*,0.0
CCOC(=O)C(CC)Sc1nc2c(c(=O)[nH]c(=O)n2C)n1C/C=C(/C)Cl (configuration not stated),7.31µM*,-2.1,-6.8%,27.8%,13µM*,0.0
N#Cc1ccc(COC(=O)c2cnccn2)cc1,·,-18.5,·,·,·,·
O=C(NCc1ccccc1)C1=C[C@@H](c2coc3ccccc3c2=O)C[C@@H](OCc2ccc(CO)cc2)O1,10.3µM*,-3.1,-25.1%,27.6%,9.2µM*,-8.7
CCOc1ccc(C(CC(=O)Nc2cc(OC)cc(OC)c2)N2Cc3ccccc3C2=O)cc1OC (configuration not stated),·,3.5,·,·,·,·
CCOc1cccc2sc(N(CCN(C)C)C(=O)c3cc4ccccc4cc3OC)nc12,23.1µM*,0.8,-29.5%,0.0%,?,-57.7*
O=C(CCN1CCN(c2ccccc2F)CC1)Nc1ccc(F)cc1,-28.6%,-1.6,-0.8%,10.5%,?,5.5
CCOC1CCNCC1,·,12.8,·,·,·,·
CCOC(=O)N1CCN(Cc2cn[nH]c2-c2cccc3ccccc23)CC1,-27.1%,-5.0,-3.4%,3.1%,?,-14.9
Cc1ccc(-n2ncc3c2NC(=O)CC32C(=O)N(CC(N)=O)c3ccccc32)cc1C (configuration not stated),·,-12.7,·,·,·,·
CCOC(=O)c1ccccc1NC(=O)Nc1ccc(OC)c(OC)c1,-23.9%,4.8,·,-16.2%[0.365 µM],7.3%,-67.4*
CCOc1ccc(S(=O)(=O)/N=C(/Nc2ccc(C(C)=O)cc2)c2ccccc2)cc1,23.1µM*,1.3,·,·,13µM*,-11.6
O=C(NC(=S)Nc1cc(C(F)(F)F)ccc1N1CCOCC1)c1ccco1,?,-1.3,11.2µM*,1.41µM*,?,?
Cc1ccc(S(=O)(=O)NCCc2nnc3ccc(SCc4ccccc4F)nn23)cc1,18.4µM*,2.5,·,·,20.6µM*,·
Cc1ccc(C(NC(=O)C2CCN(Cc3ccc(Oc4ccccc4)cc3)CC2)c2ccccn2)cc1 (configuration not stated),?,-7.0,·,·,23.1µM*,·
COc1ccc(CNC(=O)Cc2c(C)c3c(OC(C)=O)cc(OC(C)=O)cc3oc2=O)cc1,·,4.9,·,·,·,·
CCCn1c(C(C)NS(=O)(=O)c2ccccc2)n[nH]c1=S (configuration not stated),0.0%,-6.8,-6.2%,10µM*,-8.8%,28.2
Fc1ccccc1Sc1ccccc1CNC1=NCCN1,20.6µM*,-14.0,-10.7%,0.5%,13µM*,-20.4
O=C(Cc1c[nH]c2ccccc12)Nc1nc2ccccc2s1,·,8.1,·,·,·,·
COc1cc(CC2C(=O)OCC2C(=O)c2ccc3c(c2)OCO3)cc(OC)c1OC (configuration not stated),0.6%,-4.8,·,·,5.9%,26.8
Cc1ccc(N(C(C)C(=O)Nc2ccc3c(c2)OCO3)S(C)(=O)=O)cc1 (configuration not stated),13µM*,3.7,-5.2%,32.5%,20.6µM*,-4.4
CC1CCCN(CC(=O)NCCC2=CCCCC2)C1 (configuration not stated),·,2.2,·,·,·,·
Cc1ccc(C(=O)C[n+]2cccc3cc(C)ccc32)cc1,11.6µM*,0.5,-12.9%,11.8%,14.6µM*,-7.8
Cc1cc(C)c(NC(=S)N(CCN2CCCCC2)Cc2ccco2)c(C)c1,?,-1.5,-7.8%[10 µM],10µM*,16.4µM*,-2.8
SMILES,DT40 TDP1 CPT,LDHA block,VP16 counter,RORg inh,TDP1 cell noCPT,IL1B secr inh
CCOC(=O)C1CCN(C(=O)c2cccc(N3C(=O)NC4CC3(C)Oc3ccc(C)cc34)c2)CC1 (configuration not stated),?,-1.7,-2.9%,0.5%,-3.2%,-14.5
CCOC(=O)c1ccc(NC(=S)N(CCCN2CCCC2)Cc2cccs2)cc1,?,-2.5,6.7%,-1.0%,?,12.3
COc1ccc(-c2c3c(=O)n(C)c(=O)n(C)c3c3n2-c2ccccc2NC3c2ccco2)cc1 (configuration not stated),14.6µM*,16.3,·,·,?,·
O=C(NC(c1ccc(Cl)cc1)c1cnccn1)C1CCN(Cc2ccc(Oc3ccccc3)cc2)CC1 (configuration not stated),14.6µM*,-5.3,·,·,16.4µM*,·
O=P(COCCCCCOCP(=O)(c1ccccc1)c1ccccc1)(c1ccccc1)c1ccccc1,16.4µM*,0.1,-2.7%,32.2%,18.4µM*,?
COC(=O)CSc1nc(C)cc(C(F)(F)F)c1C#N,-5.3%,-9.4,5.3%,-3.7%,-14.4%,-10.2
CCc1ccc(C(=O)C[n+]2cccc3cc(OC)ccc32)cc1,2.91µM*,-1.1,-14.2%,29.4%,3.26µM*,?
Cc1occc1-c1nnc(SCC(=O)N2CCc3ccccc32)o1,16.4µM*,-2.4,3.8%,-19.5%,20.6µM*,-8.7
COc1ccc(/C=C(\C)C2Nc3cccc4cccc(c34)N2)cc1,·,5.5,·,·,·,·
COCCNC(=O)c1ccccc1NC(=O)c1nc(-c2ccccc2)oc1C,·,-0.9,·,·,·,·
CCn1cc(C(=O)O)c(=O)c2cc(F)c(N3CCN(C(=O)Nc4ccccc4)CC3)cc21,20.6µM*,20.9,3.8%,-10.2%,23.1µM*,?
O=C(c1ccco1)N1CCN(Cc2cn[nH]c2-c2cccc3ccccc23)CC1,?,-1.4,-0.2%,5.0%,23.1µM*,-16.3
CCCCSc1nc2c(c(=O)[nH]c(=O)n2C)n1CCCC,·,-6.5,·,·,·,·
COc1ccc(OCCC(=O)Nc2cccc3cccnc23)cc1,·,1.5,·,·,·,·
Cc1nnc(N2CCCC(C(=O)NCCc3ccc(Cl)cc3)C2)c2nn(-c3ccccc3)c(C)c12 (configuration not stated),?,-3.9,·,·,?,·
C=CCOc1ccc(C2C(C#N)=C(N)N(Nc3ccccc3)C3=C2C(=O)CCC3)cc1OC (configuration not stated),?,-1.1,-0.8%,?,16.4µM*,13.6
Cc1nn(Cc2ccccc2)c(C)c1NC(=O)CSc1nc2sc3c(c2c(=O)n1C)CCC3,?,-7.5,·,·,18.4µM*,38.9
CCCc1nc2oc3cc(OC)ccc3c(=O)c2c(=O)n1CCc1ccccc1,20.6µM*,1.5,-8.1%,17.2%,23.1µM*,-11.3
CC1=C(C#N)c2nc(N)c(C#N)c(C)c2/C1=C\c1ccc(-c2ccccc2C(=O)O)o1,-6.3%,14.2,1.9%,-17.3%,-5.7%,-87.5*
N#C/C(=C/c1cccc(O)c1)C(=O)Nc1ccc(N2CCOCC2)cc1,·,-4.4,·,·,·,·
Cc1oc2cc(OCCN3CCN(C)CC3)ccc2c(=O)c1-c1ccc(Cl)cc1,·,2.4,·,·,·,·
Cc1ccc(Sc2ccc(Sc3ccc(C)cc3)c(C#N)c2)cc1,·,2.7,·,·,·,·
